We go through 66 molecules from PubChem BioAssay AID2018 (Sanford-Burnham Center for Chemical Genomics, 2009).

In all, about 1,200 compounds went through this assay and about 600 (50%) were called active. No stated cut-off is given here; in the data, active means inhibition above about 42%; inactive means the rest. So high a share suggests a set chosen from earlier hits. The list shows a part of the results. Potency and affinity values are given separately.

Sequence of SUMO-conjugating enzyme UBC9 (Homo sapiens) (P63279 whole entry, looked up): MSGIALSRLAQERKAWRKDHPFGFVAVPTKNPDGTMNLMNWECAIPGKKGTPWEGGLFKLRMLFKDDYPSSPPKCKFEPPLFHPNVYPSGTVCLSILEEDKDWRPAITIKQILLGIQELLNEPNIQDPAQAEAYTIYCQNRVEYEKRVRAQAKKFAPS

This assay concerns the target SUMO-conjugating enzyme UBC9 (Homo sapiens) (UniProt P63279). The assay can be described thus: SUMOylation inhibitor hit validation, confirmation, SUMOylation inhibitor project, biochemical, AlphaScreen (AID 2018). Conditions: AlphaScreen in vitro SUMOylation assay; at 35 µM; hits give high values. In general terms: Alpha assays give light when donor and acceptor beads are brought close together.
The inhibition is the relative decrease from the control value, in per cent. With `O=C1c2nc3cc(-c4ccco4)[nH]n3c(=O)c2CN1C1CCCCC1`, the inhibition was 6.6% (inactive).

As to `CC1=NN(c2ccccc2)C(=O)/C1=C/c1cccs1`, the inhibition was 40.6% (inactive).

`CCC(NC(=O)Nc1ccc(O)cc1)(C(F)(F)F)C(F)(F)F`: the inhibition was -10.3% (inactive). The figure for `CCOc1cc(CNc2ccccc2SC)ccc1O` is 65.8% (active); for `COC(=O)Cn1c2ccc(C)cc2c2nc(C)sc21` it is 30.1% (inactive); for `Cc1nn(CC(=O)Nc2ccc(C(=O)N(C)C)cc2)c(=O)c2ccccc12` it is -3.7% (inactive). On to `O=C(Nc1ccccc1-c1nc2ccccc2s1)c1cccnc1Cl`, for which the inhibition is 18.7% (inactive).

As to `CCC(=O)OCCNc1cc(Sc2nccn2C)c2nonc2c1[N+](=O)[O-]`, the inhibition was 24.5% (inactive). To `N#Cc1ccsc1NC(=O)CN1CCN(c2ccc(O)cc2)CC1` belongs 5.7% (inactive). To `CC1CCN(C2=C(NS(=O)(=O)c3ccc(Br)cc3)C(=O)c3ccccc3C2=O)CC1` belongs 94% (active); to `CCC(C(=O)O)n1nnc(-c2ccc(OCc3ccccc3)c(OC)c2)n1` (stereo unspecified), 2% (inactive).

Turning to `Cc1[nH][nH]c(=O)c1C(c1ccc(-c2ccc(Cl)c(C(=O)O)c2)o1)c1c(C)[nH][nH]c1=O`, the inhibition was 73.1% (active). The figure for `CSc1nnc(SCc2nc3sc(C(=O)O)c(C)c3c(=O)[nH]2)s1` is 89.8% (active); for `CCOC(=O)c1sc(NC(=O)c2cccc(S(=O)(=O)N3CCc4ccccc43)c2)c(C#N)c1C` it is 33.4% (inactive); for `COc1ccc2oc(=O)c(/C(C)=N/NC(=O)c3ccncc3)cc2c1` it is 7.3% (inactive).

Take `Cc1cc(-c2csc(NC(=O)c3ccc(C#N)cc3)n2)c(C)n1Cc1ccco1`: the inhibition is 21.4% (inactive). The figure for `CN(C)c1cccc2c(S(=O)(=O)Nc3ccccn3)cccc12` is 69.7% (active). For `Cc1ccc(C)c(S(=O)(=O)Nc2cc(SCC(=O)O)c(O)c3ccccc23)c1`, the inhibition was 51.2% (active). Take `C[n+]1cccc2cccc([O-])c21`: the inhibition was 101% (active). As to `COc1ccc(-n2c(NC(=O)c3ccco3)c(C#N)c3nc4ccccc4nc32)cc1`, the inhibition is 101% (active).

Turning to `COCCn1c(-c2ccco2)nc2nc3ccccc3nc21`, the inhibition is 19.2% (inactive). To `CCOC(=O)C1CCN(C2=C(NS(=O)(=O)c3ccc(Br)cc3)C(=O)c3ccccc3C2=O)CC1` belongs 91.9% (active). To `CC(=O)Nc1ccc(S(=O)(=O)Nc2cccn(Cc3ccc(C)cc3)c2=O)cc1` belongs 1.7% (inactive); to `O=C1OC(Nc2ccc3ncccc3c2)c2ccccc21` (stereo unspecified), 2.1% (inactive); to `Nc1c(C(=O)Nc2ccc(F)cc2)sc2nc(-c3ccco3)ccc12`, 35.1% (inactive). To `COc1ccc2nc(/C(C#N)=C\c3ccc(C(=O)O)cc3)[nH]c2c1` belongs 21.7% (inactive); to `O=C1C=C(N(CCO)Cc2ccccc2)c2ccccc2C1=O`, 101% (active); to `CCOC(=O)COc1nc(-c2ccco2)cc(-c2ccco2)c1C#N`, -28.4% (inactive).

In the case of `O=C(O)COc1ccccc1C(Nc1cccnc1)c1cc(Cl)c2cccnc2c1O` (stereo unspecified), the inhibition is 102% (active).

As for `O=c1c2cc(N3CCOCC3)ccc2[nH]c(=S)n1Cc1ccccn1`, the inhibition is 2.9% (inactive).

For the molecule `Cc1ccc(NC2=CC(=O)C(=O)c3ccccc32)cc1`, the inhibition was 100% (active). For the molecule `CCOc1ccc(N2C(=O)c3ccc(C(=O)OCC(=O)N(CC)C4CCS(=O)(=O)C4)cc3C2=O)cc1` (stereo unspecified), the inhibition is 42.4% (active). The figure for `Cc1oc2c(c1C(=O)O)C(=O)c1ccccc1C2=O` is 86.7% (active). The figure for `CC(C)(C)c1cnnn1-c1cccc([N+](=O)[O-])c1` is 5.8% (inactive); for `C=CCNC(=O)c1c(N)n(-c2cccc(S(N)(=O)=O)c2)c2nc3ccccc3nc12` it is 2% (inactive); for `O=C(O)/C=C\c1cn(-c2ccccc2)nc1-c1cc2ccccc2o1` it is 27.9% (inactive). Consider `O=C(NCc1ccccc1)Nc1cccn(Cc2ccccc2F)c1=O`, for which the inhibition is -5% (inactive). With `Cc1oc2c(c(C)cc3oc(=O)c(CC(=O)NCC(=O)NCC(=O)NCC(C)O)c(C)c32)c1C` (stereo unspecified), the inhibition is -15.6% (inactive). As to `O=C(CNc1ccc2ccccc2c1)N/N=C/c1cc2ccccc2nc1Cl`, the inhibition was 37.3% (inactive). For the molecule `C/C(=N\NC(=O)c1cc(O)ccc1O)c1cccc(NC(=O)c2ccc(Cl)cc2)c1`, the inhibition was 94.8% (active).

On to `COc1ccc(-n2c(N)c(C(=O)NCc3ccco3)c3nc4ccccc4nc32)cc1OC`, for which the inhibition is 33.2% (inactive). On to `COc1ccc(-n2c(N)c(C(=O)NCC3CCCO3)c3nc4ccccc4nc32)c(OC)c1` (stereo unspecified), for which the inhibition was -13.9% (inactive). Take `Cc1cccc(C(=O)NC2C(=O)NNC2c2ccc(Cl)cc2)c1` (stereo unspecified): the inhibition was 69.8% (active). To `COc1ccc(NC(=S)Nc2cccc3ccccc23)cc1OC` belongs 10.7% (inactive). The figure for `CN(NC(=O)c1ccc(Cl)cc1)c1ncc(C(F)(F)F)cc1Cl` is 2.5% (inactive). As to `CCN1C(=O)N(CC)c2cccc3cccc1c23`, the inhibition was 10.6% (inactive). Take `O=C(COc1ccc2oc(-c3ccco3)cc(=O)c2c1)N1CCCCC1`: the inhibition is -2.7% (inactive). With `Cn1c(=O)c2cc(NCc3ccccc3)nnc2n(C)c1=O`, the inhibition was 12.8% (inactive).

As for `COCCN(CCOC)c1nc(N)c2c(N)nc3c(c2c1C#N)CC(=O)N3Cc1ccc(Cl)cc1`, the inhibition is 11.2% (inactive). As for `Cc1cccn2c(=O)c3cc(S(=O)(=O)c4ccccc4)c(=N)n(Cc4ccco4)c3nc12`, the inhibition is 27.5% (inactive).

As to `Oc1ccccc1N=Cc1c(O)ccc2ccccc12`, the inhibition was 56.9% (active). To `O=C1/C(=C\c2ccco2)SC(=S)N1C1CCS(=O)(=O)C1` (stereo unspecified) belongs 39.6% (inactive).

Regarding `COC(=O)c1cc2c(C)[nH]c(C)c2cc(C(=O)OC)c1=O`, the inhibition was 13.6% (inactive).

Turning to `O=C(NCc1ccccc1)Nc1cccn(Cc2ccccc2)c1=O`, the inhibition was 3.6% (inactive).

As to `Cn1c(C(=O)N2COCC2(C)C)cc2c(=O)n3ccccc3nc21`, the inhibition is -16.1% (inactive). The figure for `Nc1ccc(O)cc1C(=O)OCC(=O)c1ccc(C2CCCCC2)cc1` is 29.2% (inactive).

For the molecule `COc1ccccc1NC(=O)Cn1nc(C)n2cccc2c1=O`, the inhibition is 0.4% (inactive). In the case of `NC(N)=NS(=O)(=O)c1ccc(NC(=S)NC(=O)/C=C/c2ccco2)cc1`, the inhibition was 34.2% (inactive). The figure for `O=[N+]([O-])c1c(NCCO)cc(N2CCCCCC2)c2nonc12` is 6% (inactive); for `CCOc1ccc(C2C=C(c3ccccc3)Nc3ncnn32)cc1` (stereo unspecified) it is 13.5% (inactive). `Cc1c(N2C(=O)c3ccc4c5c(ccc(c35)C2=O)CC4)c(=O)n(-c2ccccc2)n1C`: the inhibition was 93.9% (active). To `COC(=O)c1ccccc1-c1ccc(C(c2c(C)[nH][nH]c2=O)c2c(C)[nH][nH]c2=O)o1` belongs 88.2% (active); to `Cc1cccc(/C=N/NC(=O)C(C)Nc2cccc3ccccc23)n1` (stereo unspecified), -0.7% (inactive). For the molecule `CCCC(=O)NC(=S)Nc1cccc2c(O)cccc12`, the inhibition is 10.1% (inactive). As to `NC(=O)C1CCN(C2=C(NS(=O)(=O)c3ccccc3)C(=O)c3ccccc3C2=O)CC1`, the inhibition was 35.9% (inactive). Take `O=[N+]([O-])c1c(NCCO)cc(N2CCC3(CC2)OCCO3)c2nonc12`: the inhibition was 8.2% (inactive).
